The results in this text go back to PubChem BioAssay (Tox21).

A short description of assay [1]: qHTS assay to identify small molecule agonists of the RXR signaling pathway - cell viability counter screen (AID 1159529).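 Note: HEK 293T cells carrying an RXR-alpha UAS beta-lactamase reporter; series mostly up to about 77 µM; nearly all actives have a fitted effect of over 50% in size.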 The method, boiled down: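 Steps: seed RXR-alpha-UAS-bla HEK 293T cells in assay medium containing 2% charcoal-stripped FBS; incubate 5 hr; add compounds in DMSO; incubate 16 hr at 37 C; after the bla read, add CellTiter-Glo and read luminescence at 30 min.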

Assay [2] in a line: qHTS assay to identify small molecule antagonists of the retinoid acid receptor (RAR) signaling pathway - cell viability counter screen (AID 1159551). Note: nearly all actives have a fitted effect of over 35% in size. The method, boiled down: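 In this counter screen, the RARE-luciferase line C3RL4 was exposed for 6 h at 37 C and 5% CO2 to compounds with retinol at 1 uM final. Cellular ATP, read by luminescence, served as the viability measure.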

Assay [3] in a line: qHTS assay to identify small molecule antagonists of the retinoic acid receptor (RAR) signaling pathway (AID 1159552; note: nearly all actives have a fitted effect of over 50% in size). Summed up:
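Retinol at 1 uM final stimulated RARE-luciferase expression in C3RL4 cells exposed to test compounds for 6 hr at 37 C. Reduced luminescence, read 30 min after detection reagent, indicated pathway antagonism.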

Assay [4] is described as follows: qHTS assay to identify small molecule agonists of the retinoic acid receptor (RAR) signaling pathway (AID 1159553). Note: potency is the fitted concentration of half-maximal effect. The method, boiled down: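 In this cell-based screen, 1,000 C3RL4 cells per well were cultured overnight, dosed with test chemicals in DMSO for 6 hr, and assessed for RARE luciferase luminescence.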
Assay [5] in a line: qHTS assay to identify small molecule antagonists of the estrogen related receptor (ERR) signaling pathway from Tox21 library - cell viability counter screen (AID 1224834). Note: nearly all actives have a fitted effect of over 30% in size. The method, boiled down: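 Counter screen run in ERR cells (2,000 cells/well): cells pre-incubated 6 h, then treated with compounds for 17.5 h at 37 C. Fluorescence was read 30 min after CellTiter-Fluor addition.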

Assay [6] in a line: qHTS assay to identify small molecule antagonists of the constitutive androstane receptor (CAR) signaling pathway - cell viability counter screen (AID 1224837). Note: series mostly up to about 92 µM; nearly all actives have a fitted effect of over 45% in size. The method, boiled down: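 CITCO at 50 nM final was added alongside compounds (15 concentrations) to double-stable hCAR/CYP2B6-2.2kb HepG2 cells. Following 23 hr at 37 C, cell viability was quantified by CellTiter-Fluor fluorescence intensity.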

The nature of assay [7]: qHTS assay to identify small molecule antagonists of the estrogen related receptor signaling pathway with the pleiotropic PPARgamma coactivator (PGC) from Tox21 10K library - cell viability counter screen (AID 1224840; active = well fitted cell-killing curve with a large enough effect in the repeat runs, not every such curve was filed as active; note: nearly all actives have a fitted effect of over 40% in size). Summed up:
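Readout: fluorescence intensity from CellTiter-Fluor after 30 min at 37 C/5% CO2. Preceded by 17.5 h treatment of PGC/ERR cells with DMSO-dissolved compounds, added 6 h post-seeding.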

The target of assay [8] is Thyrotropin receptor (Homo sapiens) (UniProt P16473). Description: qHTS assay to identify small molecule agonists of the thyroid stimulating hormone receptor (TSHR) signaling pathway (AID 1224843; calls by dose curve; note: nearly all actives have a fitted effect of over 45% in size; note: potency is the fitted concentration of half-maximal effect). The method, boiled down: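 Using 15 concentrations per compound in triplicate, cAMP production was monitored in TSHR-HEK293 cells after 30 min compound incubation at RT; HTRF reagents followed, with fluorescence intensity recorded after 1 h.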
Thyrotropin receptor (Homo sapiens), sequence (P16473 whole entry, looked up): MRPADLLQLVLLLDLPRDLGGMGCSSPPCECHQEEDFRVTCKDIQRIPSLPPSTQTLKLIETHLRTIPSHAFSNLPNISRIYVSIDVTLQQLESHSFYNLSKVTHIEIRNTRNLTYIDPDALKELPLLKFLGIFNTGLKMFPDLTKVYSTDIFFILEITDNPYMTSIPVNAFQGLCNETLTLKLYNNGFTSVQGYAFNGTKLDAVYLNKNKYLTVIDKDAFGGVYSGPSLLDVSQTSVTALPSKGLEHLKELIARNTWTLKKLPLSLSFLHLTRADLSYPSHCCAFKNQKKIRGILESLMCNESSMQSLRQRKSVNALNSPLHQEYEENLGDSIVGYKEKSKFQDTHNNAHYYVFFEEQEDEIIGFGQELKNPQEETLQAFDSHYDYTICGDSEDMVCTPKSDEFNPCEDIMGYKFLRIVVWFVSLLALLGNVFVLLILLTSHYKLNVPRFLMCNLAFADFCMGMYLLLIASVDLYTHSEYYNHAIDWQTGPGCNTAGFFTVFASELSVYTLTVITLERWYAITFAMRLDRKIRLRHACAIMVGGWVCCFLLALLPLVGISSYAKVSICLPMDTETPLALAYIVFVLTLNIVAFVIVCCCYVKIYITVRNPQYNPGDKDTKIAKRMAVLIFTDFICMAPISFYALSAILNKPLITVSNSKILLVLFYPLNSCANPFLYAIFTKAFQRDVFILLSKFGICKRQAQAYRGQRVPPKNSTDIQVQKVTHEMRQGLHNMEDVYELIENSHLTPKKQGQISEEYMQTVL

Assay [9] addresses Luciferin 4-monooxygenase (Photinus pyralis) (UniProt P08659). Description: qHTS assay to identify small molecule inhibitors of firefly luciferase (AID 1224835). Note: nearly all actives have a fitted effect of over 25% in size. Note: potency is the fitted concentration of half-maximal effect. The method, boiled down: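 Quantitative HTS format; KM concentrations of both substrates. Purified P. pyralis FLuc activity quantified from luminescence images.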
The target of assay [10] is Nuclear receptor subfamily 1 group I member 3 (Homo sapiens) (UniProt Q14994). Description: qHTS assay to identify small molecule antagonists of the constitutive androstane receptor (CAR) signaling pathway (AID 1224838). Note: nearly all actives have a fitted effect of over 40% in size. Summed up: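 Inhibition of CITCO-driven (50 nM final) CYP2B6 reporter expression is measured in HepG2 cells stably carrying hCAR. Fifteen compound concentrations are applied for 24 h at 37 C, followed by luciferase luminescence.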
Nuclear receptor subfamily 1 group I member 3 (Homo sapiens), sequence (Q14994 whole entry, looked up): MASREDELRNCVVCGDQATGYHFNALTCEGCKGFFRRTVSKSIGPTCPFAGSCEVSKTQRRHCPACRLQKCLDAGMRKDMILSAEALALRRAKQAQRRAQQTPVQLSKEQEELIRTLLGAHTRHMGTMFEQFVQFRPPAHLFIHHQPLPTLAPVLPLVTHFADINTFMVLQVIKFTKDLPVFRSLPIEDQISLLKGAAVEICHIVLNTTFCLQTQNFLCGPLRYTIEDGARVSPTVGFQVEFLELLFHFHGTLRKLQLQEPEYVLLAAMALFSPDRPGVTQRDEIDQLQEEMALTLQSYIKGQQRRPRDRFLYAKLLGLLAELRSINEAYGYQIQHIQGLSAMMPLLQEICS

For assay [11] the target is unchanged. Put plainly: qHTS assay to identify small molecule agonists of the constitutive androstane receptor (CAR) signaling pathway (AID 1224839). Note: nearly all actives have a fitted effect of over 15% in size. Note: potency is the fitted concentration of half-maximal effect. Summed up:
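Cells were plated and incubated 4 hrs, then dosed with compounds at 15 concentrations. PK11195 was added to 0.75 uM final. After 24 hrs at 37 C, luciferase luminescence was measured.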

Assay [12] in a line: qHTS assay to identify small molecule antagonists of the estrogen related receptor signaling pathway with the pleiotropic PPARgamma coactivator (PGC) from Tox21 10K library (AID 1224841; call rule not given here; note: series mostly up to about 92 µM; actives are mostly falling curves and most rising ones were filed inactive; nearly all actives have a fitted effect of over 50% in size). The method, boiled down:
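One-Glo luminescence, measured after half an hour at room temperature, quantified reporter output of PGC/ERR cells. These had been plated at 2,000 per well, incubated 6 h, dosed with compounds in DMSO, then kept 18 h at 37 C.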

Assay [13] can be described thus: qHTS assay to identify small molecule agonists of the estrogen related receptor signaling pathway with the pleiotropic PPARgamma coactivator (PGC) from Tox21 10K library (AID 1224842). Note: nearly all actives have a fitted effect of over 15% in size. Note: potency is the fitted concentration of half-maximal effect. The method, boiled down: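 PGC/ERR reporter cells (NTP line) were seeded 2,000 per well, rested 6 h at 37 C/5% CO2, then pin-dosed with compounds in DMSO for 18 h at 37 C; luciferase read by One-Glo luminescence after 30 min at room temperature.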

The nature of assay [14]: qHTS assay to identify small molecule agonists of the constitutive androstane receptor (CAR) signaling pathway - cell viability counter screen (AID 1224836). Note: series mostly up to about 92 µM; nearly all actives have a fitted effect of over 45% in size. The method, boiled down: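 Cells were seeded and incubated 4 hrs. Compounds were added across 15 concentrations together with PK11195 at 0.75 uM final. Plates were incubated 23 hrs at 37 C. CellTiter-Fluor was added and fluorescence measured.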

The nature of assay [15]: qHTS assay to identify small molecule antagonists of the estrogen related receptor (ERR) signaling pathway - cell viability counter screen (AID 1224818). Note: series mostly up to about 46 µM. Summed up:
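Viability of ERR cells, CellTiter-Fluor fluorescence; 17.5 h compound exposure at 37 C, DMSO vehicle; 30 min reagent incubation at 37 C/5% CO2.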

Assay [16] can be described thus: qHTS assay to identify small molecule antagonists of the estrogen related receptor signaling pathway with the pleiotropic PPARgamma coactivator (PGC) cell viability counter screen (AID 1224822; note: series mostly up to about 46 µM). The method, boiled down:
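17.5 h compound treatment of PGC/ERR cells at 37 C; readout CellTiter-Fluor fluorescence; run alongside the PGC/ERR antagonist screen to flag cytotoxic compounds.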

Assay [17] is described as follows: qHTS assay to identify small molecule agonists of the estrogen related receptor (ERR) signaling pathway (AID 1224820). Summed up: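 Following a 6 h settling period, 2,000 ERR cells per well receive DMSO-dissolved compounds by pin tool and incubate 18 h at 37 C; agonist activity is scored from One-Glo luminescence read 30 min post-addition.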
The test system of assay [18] is estrogen-related receptor alpha (ERRalpha) with PGC-1alpha coactivator, human. Put plainly: qHTS assay to identify small molecule antagonists of the estrogen related receptor signaling pathway with the pleiotropic PPARgamma coactivator (PGC) (AID 1224821; calls by dose curve;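 note: series mostly up to about 46 µM; lower luminescence signal means antagonism of PGC/ERR signalling; nearly all actives have a fitted effect of over 50% in size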). Summed up:
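Screening used NTP's PGC/ERR cells, dosed via pin tool with compound in DMSO alongside positive and negative controls. After 18 h at 37 C, One-Glo reagent sat 30 min at room temperature before luminescence detection.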

The nature of assay [19]: qHTS assay to identify small molecule agonists of the estrogen related receptor signaling pathway with the pleiotropic PPARgamma coactivator (PGC) (AID 1224823). Summed up:
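In this quantitative high-throughput screen, an 18 h, 37 C treatment of PGC/ERR cells with compounds in DMSO preceded a One-Glo luminescence read taken after 30 min at room temperature.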

Molecules are shown by their SMILES. Inconclusive results are not listed. A number with no mark means an inactive call. Calls of active or inactive are those of the source. Unless noted, calls come from the whole dose curve; as a rule, active = well fitted curve in the direction sought with a large enough effect in the repeat runs; inconclusive = weak or mixed curves; inactive = no such curve, though single readings can be large; an effect the other way counts as inactive or inconclusive.

Luciferin 4-monooxygenase (Photinus pyralis), sequence (P08659 whole entry, looked up): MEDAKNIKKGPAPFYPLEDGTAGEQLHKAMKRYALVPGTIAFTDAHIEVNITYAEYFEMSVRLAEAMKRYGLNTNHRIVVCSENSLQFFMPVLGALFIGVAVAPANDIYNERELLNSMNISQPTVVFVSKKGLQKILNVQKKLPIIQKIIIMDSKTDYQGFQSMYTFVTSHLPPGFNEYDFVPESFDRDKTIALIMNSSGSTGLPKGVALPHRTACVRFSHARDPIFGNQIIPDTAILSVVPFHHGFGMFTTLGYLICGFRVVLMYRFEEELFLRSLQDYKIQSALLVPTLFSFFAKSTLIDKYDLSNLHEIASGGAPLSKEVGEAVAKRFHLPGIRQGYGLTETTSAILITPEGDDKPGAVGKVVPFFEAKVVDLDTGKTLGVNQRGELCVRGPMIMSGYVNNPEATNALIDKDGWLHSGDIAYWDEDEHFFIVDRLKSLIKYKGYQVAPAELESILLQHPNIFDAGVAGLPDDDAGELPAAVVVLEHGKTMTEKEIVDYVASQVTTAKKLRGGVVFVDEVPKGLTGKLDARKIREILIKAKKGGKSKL

Regarding `C=CC(C)(CCC=C(C)C)OC(=O)c1ccccc1` (configuration not stated), the Potency result in assay [1], in assay [2], in assay [3], in [4], in assay [5] and in assay [6] was “inactive” each time. For the same compound, the Potency entry in assay [7] and in assay [8] was “inactive” in each case.

Take `CCCCCOC(=O)c1ccc(O)cc1`: the Potency entry in [1], in assay [2], in [3], in assay [6], in assay [10] and in assay [12] was “inactive” throughout. Besides, in assay [8], the Potency result is “inactive”. Besides, the Potency in assay [4] is 1.23 µM (active); in [9] it was 36 µM (active); in assay [11], 55.1 µM (active); in [13], 27.6 µM (active).

Regarding `CCCCCCCCCO`, the Potency entry in assay [1], in assay [2], in assay [3], in [4], in [5] and in assay [14] was “inactive” in each case. Also, the Potency result in assay [10], in [11], in assay [7], in assay [12], in [13] and in assay [8] was “inactive” each time.

As to `CC(C)NCC(O)COc1ccc(CC(N)=O)cc1` (configuration not stated), the Potency result in assay [1], in [2], in assay [4], in [5], in assay [9] and in [14] was “inactive” throughout. The Potency result in assay [6] and in assay [7] was “inactive” throughout. Also, the result in assay [15] and in [16] was inactive.

In the case of `O=C(O)c1cccc(N(Cc2cccnc2)c2ccc(OC(F)F)c(OC(F)F)c2)c1`, the Potency result in assay [1], in assay [2], in [3], in assay [4], in [14] and in assay [6] was “inactive” throughout. Besides, the Potency result in assay [11], in assay [7], in assay [12] and in assay [13] was “inactive” throughout.

With `CCN(CC)CCc1nc(-c2ccccc2)no1`, the Potency result in [1], in [2], in assay [3], in [5], in assay [9] and in assay [6] was “inactive” in each case. The Potency result in assay [10], in assay [7], in [13] and in assay [8] was “inactive” throughout. Moreover, in assay [11], the Potency is 9.44 µM (active).

As to `CCCCCCCC/C=C\CCCCCCCC(N)=O`, the Potency entry in [1], in [2], in [4], in assay [5], in assay [9] and in assay [14] was “inactive” throughout. Also, the Potency result in [6], in assay [10], in assay [11], in [7], in assay [12] and in assay [13] was “inactive” each time. Further, the Potency entry in [8] was “inactive”.

With `CC(C)(C)c1cc(CO)cc(C(C)(C)C)c1O`, the Potency entry in assay [1], in assay [2], in assay [3], in assay [4], in [14] and in [10] was “inactive” in each case. The Potency entry in [7] and in assay [13] was “inactive” each time. In addition, the Potency in assay [11] was 24.8 µM (active).

Take `CC(C)CC=O`: the Potency result in [1], in assay [2], in assay [4], in assay [5], in [9] and in assay [14] was “inactive” throughout. Also, the Potency entry in assay [6], in assay [10], in [11] and in assay [7] was “inactive” throughout.

Take `c1ccc(OCc2ccc(CCCN3CCOCC3)cc2)cc1`: the Potency result in assay [1], in [2], in assay [3], in assay [14], in assay [6] and in [7] was “inactive” throughout. Moreover, the Potency result in [12] and in assay [13] was “inactive” each time. For the same compound, the Potency in assay [4] is 13.3 µM (active).

With `O=C(O)Cc1cc(I)c(Oc2ccc(O)c(I)c2)c(I)c1`, the Potency result in assay [1], in assay [2], in assay [3], in assay [4], in [5] and in assay [14] was “inactive” in each case. Also, the Potency entry in assay [7] and in [13] was “inactive” in each case.

On to `CN(C(=O)CCCOc1ccc2[nH]c(=O)ccc2c1)C1CCCCC1`, for which the Potency entry in assay [1], in assay [2], in assay [4], in [5], in assay [9] and in assay [6] was “inactive” each time. For the same compound, the Potency entry in assay [10], in assay [7], in assay [12] and in [13] was “inactive” each time. For the same compound, the result in [15], in [17], in assay [18], in assay [16] and in assay [19] was inactive. For the same compound, the Potency in assay [8] was 0.335 µM (active).

As for `Cl/C(=C\n1cncn1)c1ccc(Cl)cc1Cl`, the Potency entry in [1], in assay [2], in assay [3], in [4], in assay [5] and in assay [14] was “inactive” each time. In addition, the Potency result in assay [6], in assay [11], in assay [7], in assay [12], in [13] and in [8] was “inactive” each time.

Consider `O=C1Nc2cc(Cl)ccc2Oc2ccccc21`, for which the Potency entry in [1], in assay [2], in assay [3], in assay [4], in assay [5] and in assay [7] was “inactive” each time. In addition, the Potency entry in [8] is “inactive”.

In the case of `O=C(/C=C/c1ccc(O)c(O)c1)O[C@@H]1C[C@](O)(C(=O)O)C[C@@H](O)[C@H]1O`, the Potency entry in assay [1], in [2], in assay [3], in assay [4], in [5] and in assay [14] was “inactive” each time. For the same compound, the Potency entry in assay [6] and in assay [7] was “inactive” each time.

With `CC(CN)CCCN` (configuration not stated), the Potency result in assay [1], in assay [2], in assay [3], in [5], in [14] and in assay [6] was “inactive” each time. Also, the Potency entry in assay [10], in assay [11], in assay [7], in [12] and in [13] was “inactive” each time.

For the compound `Cc1occc1S`, the Potency result in [1], in [2], in assay [4], in [5], in assay [9] and in assay [14] was “inactive” throughout. Further, the Potency entry in [6], in assay [10], in [7], in assay [12], in assay [13] and in assay [8] was “inactive” in each case.
